“And” between values parts separate entries of the source, which are not always exact repeats. Equal entries are not always repeated. In all, about 5,500 compounds went through this assay and about 2,000 (36%) were called active. Another 18% or so got no clear call; they are omitted. No stated cut-off is given here; in the data, active means normalized growth mostly below about 0.91 (no sharp cut-off); inconclusive means no clear call, values can overlap the other calls; inactive means mostly above about 0.92. The list shows a part of the results.
Test: chemical genetic growth profiling, strain panel (AID 1159580);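 further: tested at 20 µM; growth read once vehicle control cultures reached saturation at 30 °C; 1 = growth at the plate median or of vehicle wells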
Conditions: growth OD

Measured: normalized growth

Cn1c(=O)c2c(ncn2C)n(C)c1=O
inactive: S. cerevisiae deletion strains, locus YJR043C, strain POL32, stronger effect = lower value 1.02 | S. cerevisiae deletion strains, locus YJR066W, strain TOR1, stronger effect = lower value 0.97 | S. cerevisiae deletion strains, locus YJR075W, strain HOC1, stronger effect = lower value 1 | S. cerevisiae deletion strains, locus YKL009W, strain mrt4, stronger effect = lower value 1.03 | S. cerevisiae deletion strains, locus YKL068W, stronger effect = lower value 1.01 | S. cerevisiae deletion strains, locus YKL085W, strain MDH1 (second series), stronger effect = lower value 0.991 | S. cerevisiae deletion strains, locus YKL085W, strain MDH1, stronger effect = lower value 0.991 | S. cerevisiae deletion strains, locus YKL160W, strain elf1, stronger effect = lower value 1.02 | S. cerevisiae deletion strains, locus YKR001C, strain vps1, stronger effect = lower value 1 | S. cerevisiae deletion strains, locus YKR026C, strain gcn3, stronger effect = lower value 0.965 | S. cerevisiae deletion strains, locus YKR091W, strain srl3, stronger effect = lower value 0.969 | S. cerevisiae deletion strains, locus YLL001W, strain dnm1, stronger effect = lower value 0.932 | S. cerevisiae deletion strains, locus YLL026W, stronger effect = lower value 0.962 | S. cerevisiae deletion strains, locus YLL041C, strain sdh2, stronger effect = lower value 0.976 | S. cerevisiae deletion strains, locus YLR027C, strain aat2, stronger effect = lower value 0.976 | S. cerevisiae deletion strains, locus YLR039C, strain RIC1, stronger effect = lower value 0.989 | S. cerevisiae deletion strains, locus YLR058C, strain SHM2, stronger effect = lower value 1 | S. cerevisiae deletion strains, locus YLR102C, strain apc9, stronger effect = lower value 1.01 | S. cerevisiae deletion strains, locus YLR113W, strain HOG1, stronger effect = lower value 1.04 | S. cerevisiae deletion strains, locus YLR258W, strain gsy2, stronger effect = lower value 0.976 | S. cerevisiae deletion strains, locus YLR262C, strain YPT6 (second series), stronger effect = lower value 0.996 | S. cerevisiae deletion strains, locus YLR262C, strain YPT6, stronger effect = lower value 0.988 | S. cerevisiae deletion strains, locus YLR268W, strain sec22, stronger effect = lower value 1.03 | S. cerevisiae deletion strains, locus YLR320W, strain mms22, stronger effect = lower value 0.987 | S. cerevisiae deletion strains, locus YLR330W, strain CHS5, stronger effect = lower value 0.999 | S. cerevisiae deletion strains, locus YLR342W, strain FKS1 (second series), stronger effect = lower value 1.03 | S. cerevisiae deletion strains, locus YLR342W, strain FKS1, stronger effect = lower value 0.983 | S. cerevisiae deletion strains, locus YLR357W, strain rsc2, stronger effect = lower value 0.98 | S. cerevisiae deletion strains, locus YLR370C, strain arc18, stronger effect = lower value 0.936 | S. cerevisiae deletion strains, locus YLR371W, strain rom2, stronger effect = lower value 0.989 | S. cerevisiae deletion strains, locus YLR384C, strain iki3, stronger effect = lower value 0.97 | S. cerevisiae deletion strains, locus YLR418C, strain cdc73, stronger effect = lower value 0.947 | S. cerevisiae deletion strains, locus YML016C, strain PPZ1, stronger effect = lower value 0.995 | S. cerevisiae deletion strains, locus YML032C, strain rad52, stronger effect = lower value 1.01 | S. cerevisiae deletion strains, locus YML120C, strain ndi1, stronger effect = lower value 0.926 | S. cerevisiae deletion strains, locus YML124C, strain tub3, stronger effect = lower value 1 | S. cerevisiae deletion strains, locus YMR058W, strain fet3, stronger effect = lower value 0.96 | S. cerevisiae deletion strains, locus YMR078C, strain ctf18, stronger effect = lower value 0.995 | S. cerevisiae deletion strains, locus YMR125W, strain sto1, stronger effect = lower value 0.954 | S. cerevisiae deletion strains, locus YMR129W, stronger effect = lower value 0.988 | S. cerevisiae deletion strains, locus YMR205C, strain PFK2, stronger effect = lower value 0.991 | S. cerevisiae deletion strains, locus YMR223W, strain ubp8, stronger effect = lower value 1 | S. cerevisiae deletion strains, locus YMR231W, strain pep5, stronger effect = lower value 0.987 | S. cerevisiae deletion strains, locus YMR307W, strain GAS1, stronger effect = lower value 0.974 and 0.988 | S. cerevisiae deletion strains, locus YNL067W, strain RPL9B, stronger effect = lower value 1 | S. cerevisiae deletion strains, locus YNL071W, strain lat1, stronger effect = lower value 0.995 | S. cerevisiae deletion strains, locus YNL128W, strain TEP1, stronger effect = lower value 0.997 | S. cerevisiae deletion strains, locus YNL175C, strain NOP13, stronger effect = lower value 1.02 | S. cerevisiae deletion strains, locus YNL183C, strain NPR1, stronger effect = lower value 0.987 | S. cerevisiae deletion strains, locus YNL197C, strain WHI3, stronger effect = lower value 1.12 | S. cerevisiae deletion strains, locus YNL209W, strain ssb2, stronger effect = lower value 0.959 | S. cerevisiae deletion strains, locus YNL224C, strain SQS1, stronger effect = lower value 1.01 | S. cerevisiae deletion strains, locus YNL233W, strain BNI4, stronger effect = lower value 0.984 | S. cerevisiae deletion strains, locus YNL248C, strain rpa49, stronger effect = lower value 1.03 | S. cerevisiae deletion strains, locus YNL250W, strain rad50, stronger effect = lower value 1.01 | S. cerevisiae deletion strains, locus YNL271C, strain bni1, stronger effect = lower value 1.01 | S. cerevisiae deletion strains, locus YNL298W, strain CLA4, stronger effect = lower value 1.01 | S. cerevisiae deletion strains, locus YNL307C, strain MCK1, stronger effect = lower value 1 | S. cerevisiae deletion strains, locus YNL322C, strain KRE1 (second series), stronger effect = lower value 0.963 | S. cerevisiae deletion strains, locus YNL322C, strain KRE1, stronger effect = lower value 0.995 | S. cerevisiae deletion strains, locus YNR049C, strain mso1, stronger effect = lower value 0.956 | S. cerevisiae deletion strains, locus YNR052C, strain pop2, stronger effect = lower value 1 | S. cerevisiae deletion strains, locus YOL006C, strain TOP1, stronger effect = lower value 1.04 | S. cerevisiae deletion strains, locus YOL012C, strain htz1 0.798 | S. cerevisiae deletion strains, locus YOL147C, strain pex11, stronger effect = lower value 0.998 | S. cerevisiae deletion strains, locus YOR001W, strain rrp6, stronger effect = lower value 0.979 | S. cerevisiae deletion strains, locus YOR061W, strain CKA2, stronger effect = lower value 1.01 | S. cerevisiae deletion strains, locus YOR069W, strain VPS5, stronger effect = lower value 1 | S. cerevisiae deletion strains, locus YOR070C, strain gyp1, stronger effect = lower value 0.993 | S. cerevisiae deletion strains, locus YOR080W, strain dia2, stronger effect = lower value 0.956 | S. cerevisiae deletion strains, locus YOR083W, strain WHI5 (second series), stronger effect = lower value 1.02 | S. cerevisiae deletion strains, locus YOR083W, strain WHI5, stronger effect = lower value 1.01 | S. cerevisiae deletion strains, locus YOR106W, strain vam3, stronger effect = lower value 0.969 | S. cerevisiae deletion strains, locus YOR136W, strain idh2, stronger effect = lower value 1.01 | S. cerevisiae deletion strains, locus YOR144C, strain elg1, stronger effect = lower value 1 | S. cerevisiae deletion strains, locus YOR184W, strain ser1, stronger effect = lower value 1.01 | S. cerevisiae deletion strains, locus YOR231W, strain MKK1, stronger effect = lower value 1.04 | S. cerevisiae deletion strains, locus YOR265W, strain rbl2, stronger effect = lower value 0.963 | S. cerevisiae deletion strains, locus YOR270C, strain vph1, stronger effect = lower value 0.988 | S. cerevisiae deletion strains, locus YOR290C, strain snf2, stronger effect = lower value 0.952 | S. cerevisiae deletion strains, locus YOR316C, strain cot1, stronger effect = lower value 1.01 | S. cerevisiae deletion strains, locus YPL051W, strain arl3, stronger effect = lower value 0.949 | S. cerevisiae deletion strains, locus YPL055C, strain LGE1, stronger effect = lower value 0.998 | S. cerevisiae deletion strains, locus YPL078C, strain atp4, stronger effect = lower value 1.02 | S. cerevisiae deletion strains, locus YPL106C, strain sse1, stronger effect = lower value 0.929 | S. cerevisiae deletion strains, locus YPL240C, strain hsp82, stronger effect = lower value 0.974 | S. cerevisiae deletion strains, locus YPL241C, strain CIN2, stronger effect = lower value 0.998 and 1.01 | S. cerevisiae deletion strains, locus YPL256C, strain CLN2, stronger effect = lower value 1.09 | S. cerevisiae deletion strains, locus YPR119W, strain clb2, stronger effect = lower value 0.996 | S. cerevisiae deletion strains, locus YPR141C, strain kar3, stronger effect = lower value 0.992 | S. cerevisiae deletion strains, locus YPR163C, strain tif3, stronger effect = lower value 0.991 | S. cerevisiae deletion strains, locus YPR167C, strain met16, stronger effect = lower value 1 | S. cerevisiae deletion strains, strain wtn01, stronger effect = lower value 1.04 | S. cerevisiae strains, strain wild type, stronger effect = lower value 1
active: S. cerevisiae deletion strains, locus YLR221C, strain rsa3, stronger effect = lower value 0.89

— PubChem BioAssay AID1159580 (chemical genetic matrix, 2015)
